Assay outcomes: PubChem BioAssay, ICCB-Longwood Screening Facility, Harvard Medical School
Only some compounds are listed: those with a hit (about 1.4% of all), similar ones and a draw of the others.
Polio RdRp inh: poliovirus RdRp elongation inhibitors, primary screen, biochemical, fluorescence polarization, total intensity. Genome polyprotein (Poliovirus type 1 (strain Mahoney)), P03300. poliovirus polymerase elongation; active compounds read low. % elongation, % (compound at 16.7 µg/mL). hit rate 0.66% among 150,000; in the data active = % elongation below about 90%
Mtb MenB inh: M. tuberculosis MenB inhibitors, primary screen, biochemical, absorbance | 1,4-dihydroxy-2-naphthoyl-CoA synthase (Mycobacterium tuberculosis (strain ATCC 25618 / … | MenB enzyme assay, absorbance read-out | inhibition, % (test concentration not listed) | hit rate 0.43% among 100,000; in the data active = inhibition above about 21%, passing the limit was not always enough
Target sequence (P9WNP5 whole entry, looked up): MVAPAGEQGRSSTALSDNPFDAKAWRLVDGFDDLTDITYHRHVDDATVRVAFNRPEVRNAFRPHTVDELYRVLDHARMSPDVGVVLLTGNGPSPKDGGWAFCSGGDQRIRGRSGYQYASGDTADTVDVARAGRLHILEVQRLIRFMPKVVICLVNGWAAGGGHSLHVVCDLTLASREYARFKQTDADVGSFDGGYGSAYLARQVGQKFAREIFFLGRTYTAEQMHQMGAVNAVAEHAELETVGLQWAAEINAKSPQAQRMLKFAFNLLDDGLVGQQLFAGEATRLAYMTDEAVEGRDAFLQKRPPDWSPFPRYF
AID504770: growth inhibition of E. coli YBA685, primary screen, V. cholerae RctB inhibitors; E. coli YBA685 rctB-dependent plasmid, OD600 growth, 3 h; active compounds read low; z-score (no concentration beside the values); hit rate 0.27% among 130,000; AID 504770, 2011; in the data active = z-score below about -2, passing the limit was not always enough
Mtb MbtI inh: MbtI salicylate synthase inhibitors, primary screen, biochemical, fluorescence intensity | purified MbtI enzyme, fluorescence intensity read-out | hit rate 0.89% among 100,000 | inhibition, % (concentration not given with the values) | P9WFX0; in the data active = inhibition mostly above about 56%, no sharp cut-off; inactive = mostly below about 77%
The depositor's hits bear a star.

Screening CC1CCCCC1NC(=O)c1ccc(CS(=O)(=O)Cc2ccc(Cl)cc2)o1 (stereo not drawn) returned AID504770 -0.45.
`Cc1sc2cc(-[n+]3ccc(O)cc3)ccc2[n+]1-c1ccccc1` gave Polio RdRp inh 100, AID504770 0.9 and Mtb MbtI inh 95*.
Screening CC(=O)Nc1nc(-c2ccc3c(c2)OCCO3)cs1 returned AID504770 0.4.
`O=C1OC(N2CCN(Cc3ccc4c(c3)OCO4)CC2)c2ccccc21` (stereo not drawn) gave Polio RdRp inh 99, Mtb MenB inh 9, AID504770 1 and Mtb MbtI inh 4.
`Cc1ccccc1OCCSc1nnc(-c2cccs2)o1` gave Polio RdRp inh 109.
O=C(CSC1=Nc2ccccc2C2CC=NN12)Nc1ccc2c(c1)CCC2 (stereo not drawn) was read as Polio RdRp inh 3.0*, Mtb MenB inh -124, AID504770 0.25 and Mtb MbtI inh 17.
For CCOC(=O)N1CCC(NC(=O)CNC(=O)c2ccco2)CC1 the results were AID504770 -2.7* and Mtb MbtI inh -16.
`O=C1c2ccccc2S(=O)(=O)N1CCSc1ncc(C(F)(F)F)cc1Cl` gave Polio RdRp inh 103, Mtb MenB inh -13, AID504770 -0.05 and Mtb MbtI inh 0.
For c1cncc(CNCCN2CCOCC2)c1 the results were Polio RdRp inh 102, Mtb MenB inh 65*, AID504770 -0.2 and Mtb MbtI inh -8.
For COC(=O)c1sc(=S)n(-c2cccc(OC)c2)c1N the results were Polio RdRp inh 97, Mtb MenB inh -15, AID504770 -0.8 and Mtb MbtI inh 96*.
Screening CC1(C)Cc2c(C#N)c(N)sc(=S)c2CO1 returned Polio RdRp inh 99, Mtb MenB inh -32, AID504770 0.1 and Mtb MbtI inh 37.
N#Cc1nc2[nH]c(-c3ccccc3)cc(=O)n2c1C#N was read as Polio RdRp inh 90*, Mtb MenB inh -4, AID504770 0.1 and Mtb MbtI inh 105.
For N#Cc1ccc(NC(=O)CCC(=O)c2cccs2)cc1 the results were Polio RdRp inh 83*, Mtb MenB inh -10, AID504770 1.3 and Mtb MbtI inh 0.
`Cc1cc(C)nc(SCCN(C)C)n1` gave AID504770 2 and Mtb MbtI inh -5.
Screening O=C(Nc1nccs1)C1CCN(S(=O)(=O)c2ccccc2)CC1 returned Polio RdRp inh 105, Mtb MenB inh -53, AID504770 -2.3* and Mtb MbtI inh -7.
Screening CC(=O)Oc1ccc(OC(C)=O)cc1 returned Polio RdRp inh 107, Mtb MenB inh 3, AID504770 0.45 and Mtb MbtI inh 12.
`CCCc1nc2sc3c(c2c(=O)n1N)CCCC3` gave Polio RdRp inh 100, Mtb MenB inh 33*, AID504770 0.3 and Mtb MbtI inh 5.
Screening COc1ccc(-n2ncc(C(=O)NCCc3ccccn3)c2C)cc1 returned AID504770 0.5.
Cc1ccccc1NC(=O)c1sc(N)c(C(N)=O)c1C was read as Polio RdRp inh 97, Mtb MenB inh -19, AID504770 -1.1 and Mtb MbtI inh 87*.
For Cc1cccc(N2C(=O)CC(Sc3nccc(C)n3)C2=O)c1 (stereo not drawn) the results were Polio RdRp inh 101, Mtb MenB inh 4, AID504770 -0.05 and Mtb MbtI inh 63*.
Screening CCOc1ccc(C(=O)CSc2nnc(-c3ccco3)c(-c3ccco3)n2)cc1NC(=O)CC returned Polio RdRp inh 100, Mtb MenB inh 62*, AID504770 1.5 and Mtb MbtI inh 94*.
CC(C)Cn1cc(NC(=O)N2CCN(c3ccccc3)CC2)c2ccccc2c1=O was read as Polio RdRp inh 98, Mtb MenB inh 0, AID504770 -0.45 and Mtb MbtI inh -20.
Cc1ccc(NC(=O)CN2C(=O)C(c3ccc(C(C)(C)C)cc3)=NC2(C)C)cc1 was read as Polio RdRp inh 32*.
Screening Cc1cccc(NC(=O)CN(CC2CCCO2)C(=O)c2cc(-c3ccco3)nc3ccccc23)c1C (stereo not drawn) returned Polio RdRp inh 1.0*, Mtb MenB inh -7, AID504770 -0.8 and Mtb MbtI inh 103.
Screening OC(Cc1cccnc1)(c1ccccc1)c1ccccc1 returned Polio RdRp inh 89*, Mtb MenB inh -3, AID504770 0.05 and Mtb MbtI inh -6.
Screening Cn1cc(C(=O)CSc2nnc(-c3ccoc3)c(-c3ccoc3)n2)c2ccccc21 returned Polio RdRp inh 101, Mtb MenB inh -38, AID504770 0.05 and Mtb MbtI inh 44.
